Pf growth 48h – inhibits P. falciparum growth in the first generation, 48 h; P. falciparum luciferase growth in erythrocytes, 48 h; Potency, µM (doses to about 28.7 µM), inactives show at the highest dose activity change, negative = inhibition, usual class: inhibitors; hit rate 5.9% among 310,000; also: potency is read from the fitted curve at half-maximal effect; % is scaled to controls: 0 for no effect and ±100 for the full control effect
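First compound was added to culture medium, then infected red cells at 0.1% parasitemia and 2% hematocrit (final). After incubation at 37 C under 5% CO2, luciferase detection reagent was dispensed and light output recorded.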
Cycloheximide cs – affects cycloheximide protein synthesis inhibition readout, counter-screen; hit rate 12% among 300,000; cell reporter, cycloheximide protein synthesis inhibition counterscreen; AID 2314; max response, %; in the data active = max response mostly above about 13%, no sharp cut-off; inactive = mostly below about 14%; also: read at 38.3 µM for the half of the compounds with a filed dose; 0% is about no effect
Pf growth 96h – P. falciparum growth inhibition at 96 hours; Potency, µM (top dose mostly 28.7 µM), without a hit: top-dose activity change, negative = inhibition, most hits filed as inhibitors; AID 504834; P. falciparum luciferase reporter growth, 96 h; hit rate 6.9% among 320,000; also: potency is read from the fitted curve at half-maximal effect; % is scaled to controls: 0 for no effect and ±100 for the full control effect
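Two-generation exposure (96 h) targets delayed-death phenotype. Reporter parasites carrying integrated firefly luciferase, in red cells at 2% hematocrit and 0.05% parasitemia final, kept at 37 C, 5% CO2; luminescence loss indicates inhibition.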
HCV inh – blocks hepatitis C virus. Huh7.5.1 HCVcc-Cre infection, luciferase reporter, 44 h. Potency, µM (titrated, usually from 41.8 µM), for inactives: at the highest dose activity change, negative = inhibition, actives largely listed as inhibitors. hit rate 3.4% among 340,000. AID 651820; also: potency is read from the fitted curve at half-maximal effect; % is scaled to controls: 0 for no effect and ±100 for the full control effect
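Infectious HCVcc-Cre (~0.5 moi) was added to cells just after compound, with cells seeded 4 h earlier at 1,000 per well. Luciferase activity after 44 h culture reported infection; substrate was incubated 15 min at room temperature before reading.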
Shiga toxin inh – inhibitors of Shiga toxin in Vero cells | hit rate 9.2% among 290,000 | AID 2315 | Vero cells, Shiga toxin protein synthesis inhibition reporter | inhibition, % at 38.7 µM; in the data active = inhibition mostly above about 28%, no sharp cut-off; inactive = mostly below about 43%; also: 0% is about no effect
AMA1-RON2 inh – inhibitors of Plasmodium falciparum AMA1-RON2 interaction | AlphaScreen AMA1-biotinylated RON2 peptide binding | Potency, µM (titrated, usually from 58.2 µM), inactives show top-dose activity change, negative = inhibition, hits mostly inhibitors | hit rate 0.2% among 360,000;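 also: potency is read from the fitted curve at half-maximal effect; 0% = vehicle wells and -100% = peptide control; nearly all actives have a fitted effect of over 45% in size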
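AMA1 (3D7) with his tag at 25 nM final met compounds first, then biotinylated RON2 peptide at 25 nM; detection used donor plus acceptor beads, 10 µg/mL apiece, read by AlphaScreen after 30 min at room temperature.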
* = called active by the depositor; [ ] = dose if it differs, or a comment. Shown are actives, neighbours in structure and some others; about 21% of the full set was active somewhere. Unless noted, calls follow the shape of the dose curve; as a rule, active = well fitted curve in the direction sought with a large enough effect; inconclusive = small, poorly fitted or top-dose-only effect, or another doubt; inactive = no such curve, though single readings can be large; an effect the other way counts as inactive or inconclusive.

`CCOc1cccc(OCCOCCN(C)C)c1` gave Pf growth 48h -1%, Cycloheximide cs 12, Pf growth 96h 12%, HCV inh inconclusive, Shiga toxin inh 52* and AMA1-RON2 inh -5%.
C=CCN(C(=O)CCC(=O)Nc1cc(C)on1)C(C(=O)NC1CCCC1)c1ccc(OC)cc1OC (stereo unspecified) was read as Pf growth 48h inconclusive, Cycloheximide cs -2, Pf growth 96h inconclusive, HCV inh -7%, Shiga toxin inh -1 and AMA1-RON2 inh 4%.
N#Cc1c(/N=C/c2cc3ccccc3s2)sc2c1CCC2 was read as Pf growth 48h 216%, Cycloheximide cs 20*, Pf growth 96h 152%, HCV inh 12%, Shiga toxin inh 33* and AMA1-RON2 inh -8%.
Screening NC1=NCC2c3ccccc3Cc3ccccc3N12 (stereo unspecified) returned Pf growth 48h inconclusive, Cycloheximide cs -9, Pf growth 96h 6.7µM* and Shiga toxin inh -2.
Screening COc1cccc(-c2nnc(-c3ccc(C(F)(F)F)cc3)o2)c1 returned Pf growth 48h 246%, Cycloheximide cs 27*, Pf growth 96h 220%, HCV inh 10%, Shiga toxin inh 49* and AMA1-RON2 inh 49%.
Screening O=C(Nc1ncccc1O)c1ccc(NS(=O)(=O)c2ccc3[nH]c(=O)[nH]c3c2)cc1 returned Pf growth 48h 0.13µM*, Pf growth 96h 0.1µM*, HCV inh 2% and AMA1-RON2 inh 0%.
For CC(Oc1ccc(Cl)cc1Cl)C(=O)Nc1ccncc1 (stereo unspecified) the results were Pf growth 48h 10µM*, Cycloheximide cs -7, Pf growth 96h -5%, HCV inh inconclusive, Shiga toxin inh -18 and AMA1-RON2 inh 0%.
OC[C@@H]1CN(CCN2CCOCC2)C[C@H](n2cnc3c(NC4CCCC4)ncnc32)O1 was read as AMA1-RON2 inh -2%.
Screening O=C(NCCN1CCOCC1)c1ccc2c(c1)N(Cc1cccc(F)c1)C(=O)c1ccccc1S2 returned Pf growth 48h inconclusive, Cycloheximide cs -8, Pf growth 96h -13%, HCV inh 0%, Shiga toxin inh -10 and AMA1-RON2 inh -7%.
C=CCOc1ccc(-c2nc3c(c(=O)[nH]c(=O)n3CCCC)n2C)cc1Br was read as Pf growth 48h 2%, Cycloheximide cs -8, Pf growth 96h 1%, HCV inh -18%, Shiga toxin inh 18 and AMA1-RON2 inh -8%.
Screening Cc1ccccc1NS(=O)(=O)c1ccc2[nH]cc(C(=O)NCCCN3CCOCC3)c(=O)c2c1 returned Pf growth 48h 4.1µM*, Cycloheximide cs 1, Pf growth 96h -9%, HCV inh 6%, Shiga toxin inh -12 and AMA1-RON2 inh -13%.
COc1ccc(-c2noc(C3CCCN(C(=O)c4cccs4)C3)n2)cc1 (stereo unspecified) was read as Pf growth 48h 3%, Cycloheximide cs 18, HCV inh inconclusive, Shiga toxin inh 55 and AMA1-RON2 inh -6%.
Screening CCc1nc2ccc(C(=O)NCc3ccccc3OC)cn2c1N(C)Cc1ccc(N(C)C)cc1 returned AMA1-RON2 inh 14µM*.
Cc1ccc(/C=N\NC(=O)c2ccc3c(c2)OCO3)o1 was read as Pf growth 48h 66%, Cycloheximide cs 37*, Pf growth 96h 1.3µM*, HCV inh 8%, Shiga toxin inh 53 and AMA1-RON2 inh 21%.
`Cc1ccc(S(=O)(=O)N2CC3C(=O)C[C@@H](c4ccccc4)N(S(=O)(=O)c4cccc(Cl)c4)C3CC2c2ccccc2)cc1` (stereo partly specified) gave AMA1-RON2 inh -2%.
`CC(C)CCOP(=O)(c1ccc(N(C)C)cc1)C(O)c1ccc(Cl)cc1Cl` (stereo unspecified) gave Pf growth 48h 9.3µM*, Cycloheximide cs -4, Pf growth 96h 9.3µM*, HCV inh -28%, Shiga toxin inh -11 and AMA1-RON2 inh -18%.
For Cc1ccc(NC(=O)Cn2cc(S(=O)(=O)c3ccccc3)c(=O)c3cc(F)ccc32)cc1 the results were Pf growth 48h 12%, Cycloheximide cs -4, Pf growth 96h 2%, HCV inh 3%[8.37 µM], Shiga toxin inh -14 and AMA1-RON2 inh 13%.
For COCCCn1c(SCC(=O)N2CCc3ccccc32)nnc1-c1ccoc1C the results were HCV inh 11% and AMA1-RON2 inh -6%.
CCC(c1nc2ccccc2[nH]1)n1c(=O)c(-c2ccco2)nc2ccccc21 (stereo unspecified) was read as AMA1-RON2 inh -3%.
`CCC(C)NC(=O)C1CC(c2ccc(OC)cc2)=NO1` (stereo unspecified) gave Pf growth 48h 0%, Cycloheximide cs 32, HCV inh 0%, Shiga toxin inh 39 and AMA1-RON2 inh 0%.
For CCCCn1c(N)c(N(CC(C)C)C(=O)CSCc2ccc(Cl)c(Cl)c2)c(=O)[nH]c1=O the results were Pf growth 48h 12µM*, Pf growth 96h inconclusive, HCV inh inconclusive and AMA1-RON2 inh -20%.
`Cc1ccc(C)c(C(=O)C(C)OC(=O)CN2C(=O)NC3(CC(C)CC(C)(C)C3)C2=O)c1` (stereo unspecified) gave Pf growth 48h 0%, Cycloheximide cs -2, Pf growth 96h -13%, HCV inh 26%, Shiga toxin inh -2 and AMA1-RON2 inh -7%.
O=C(CSc1nc2ccccc2n1CC(=O)N1CCOCC1)N1CCCC1 was read as Pf growth 48h 11%, Cycloheximide cs -4, Pf growth 96h inconclusive, HCV inh 9%, Shiga toxin inh -4 and AMA1-RON2 inh 1%.
Screening CCn1c(C)nc2cc(C(=O)N3N=C(CCOC)CC3(O)C(F)(F)F)ccc21 (stereo unspecified) returned Pf growth 48h 9%, Cycloheximide cs 13, Pf growth 96h inconclusive, HCV inh 7%, Shiga toxin inh 27 and AMA1-RON2 inh 102%.
CN(C)CCNc1ncnc2c1ncn2[C@H]1CN(Cc2ccc3c(c2)OCO3)C[C@@H](CO)O1 was read as AMA1-RON2 inh 5%.
Cn1c(-c2ccccc2)cnc1NCc1ccccc1 was read as Pf growth 48h 12%, Cycloheximide cs 11*, Pf growth 96h -5%, HCV inh -13% and AMA1-RON2 inh -29%.
`COc1ccc(OC)c(NC(=O)c2cc(-c3cc(C)ccc3O)n[nH]2)c1` gave Pf growth 48h inconclusive, Cycloheximide cs -2, Pf growth 96h 6.6µM*, HCV inh -33%, Shiga toxin inh 36 and AMA1-RON2 inh 3%.
`CN1OC[C@@H]2CN(Cc3ccc(Cl)cc3)[C@H](c3cccc(Br)c3)C[C@@H]21` gave HCV inh -21% and AMA1-RON2 inh inconclusive.
`CCN(CC)c1ccc([C@H]2[C@@H]3CCCC[C@]3(O)CCN2CC(=O)NCc2ccco2)cc1` gave Pf growth 48h 10µM*, Cycloheximide cs -3, Pf growth 96h inconclusive, HCV inh -2%, Shiga toxin inh -7 and AMA1-RON2 inh 9%.
COC(=O)[C@]1(C)N[C@H](CN(C)C(=O)c2ccccc2)[C@@H]2C(=O)N(C)C(=O)[C@@H]21 was read as HCV inh 4µM* and AMA1-RON2 inh 11%.

High-throughput results from PubChem.
